Experimental findings from PubChem BioAssay (NCI) are described below.

Experiment [1] in a line: NCI Yeast Anticancer Drug Screen. Data for the rad50 strain (AID 155).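 Further: 0% = growth of vehicle-only cultures of the same strain.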 The settings on record: S. cerevisiae rad50 strain growth inhibition; at 50.0 µM; active compounds read high. The method, boiled down:
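Compounds were tested on a yeast strain with an engineered DNA damage repair alteration; the reported value is growth inhibition normalised to vehicle treatment.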

A short description of experiment [2]: NCI Yeast Anticancer Drug Screen. Data for the mec2-1 strain (AID 157). The note with it: S. cerevisiae mec2-1 strain, at 50.0 µM, active compounds read high. In outline: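 Cells of the genetically defined mec2-1 yeast strain are incubated with test compound. Inhibition of growth is calculated against vehicle-treated controls.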
A short description of experiment [3]: NCI Yeast Anticancer Drug Screen. Data for the sgs1 mgt1 strain (AID 161).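 Further: 0% = growth of cultures given vehicle only.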 The note with it: S. cerevisiae sgs1 mgt1 strain, at 50.0 µM, active compounds read high. In outline: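 Test agents were incubated with a DNA-repair-mutant yeast strain. Growth was then read and compared against vehicle-treated controls.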
Experiment [4] in a line: NCI Yeast Anticancer Drug Screen. Data for the cln2 rad14 strain (AID 165).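 Further: 0% = growth equal to vehicle treated cultures.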 The note with it: S. cerevisiae cln2 rad14 strain, at 50.0 µM, active compounds read high. In outline: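 The screen exposed genetically defined yeast (cln2 rad14) to test compounds and scored growth inhibition relative to vehicle-treated controls.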
Experiment [5] can be described thus: NCI Yeast Anticancer Drug Screen. Data for the bub3 strain (AID 167). The settings on record: S. cerevisiae bub3 mutant strain, at 50.0 µM, active compounds read high. In outline: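 Growth of a checkpoint-deficient yeast mutant is measured after compound exposure. Values represent inhibition relative to vehicle.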
Experiment [6] is described as follows: NCI Yeast Anticancer Drug Screen. Data for the mlh1 rad18 strain (AID 175). The note with it: S. cerevisiae mlh1 rad18 strain growth inhibition; at 50.0 µM; active compounds read high. The method, boiled down:
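Compound-treated yeast growth, normalised to vehicle controls. Strain bears defined DNA repair mutations.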

Compounds without any hit were thinned out: in the full panel of roughly 79,000, 15% have a hit. Values without a mark were called inactive. Calls of active or inactive are those of the source. No stated cut-off is given here; in the data, active means growth inhibition above about 70%; inactive means the rest.

In the case of `O=C1CCc2ccccc21`, the growth inhibition was -26.6% in experiment [1]; -10.5% in experiment [2]; -15% in experiment [3]; 15.1% in experiment [4]; 3.25% in experiment [5]; 7.75% in experiment [6].
Consider `NC(=O)c1nsc(-c2ccc([N+](=O)[O-])cc2)c1N`, for which the growth inhibition was -10.8% in experiment [1]; 0.9% in experiment [2]; -1.8% in experiment [3]; 30.6% in experiment [4]; -17.8% in experiment [5]; -3.7% in experiment [6].
Consider `O=C(NC1(C(=O)O)CCCC1)C(F)(F)F`, for which the growth inhibition in experiment [1] was -13.8%; in experiment [2], 14.7%; in experiment [3], -14.2%; in experiment [4] it was -25.3%; in experiment [5], 2.45%; in experiment [6], -8.25%.
For `COc1ccc(OC)c(/C=C/C2=C(C)C(=O)CC(c3cc(OC)ccc3OC)C2C)c1` (stereo not given), the growth inhibition in experiment [1] is 4.3%; in experiment [2], 12.3%; in experiment [3], 28.3%; in experiment [4], 8.75%; in experiment [5], 2.35%; in experiment [6], 4.3%.
As for `COC(=O)[C@@]12C(=O)N[C@@H](Cc3ccccc3)[C@@H]1[C@H](C)C(C)=C[C@@H]2CO`, the growth inhibition in experiment [1] is -27.4%; in experiment [2], -45.3%; in experiment [3], -44.9%; in experiment [4], -27.8%; in experiment [5], -32.2%; in experiment [6], -24.3%.
As for `CCCCCCCCCCCCCCCCCCNC(=O)c1c(Br)c(Br)cc(Br)c1C(=O)O`, the growth inhibition in experiment [1] was -1.45%; in experiment [2] it was 8.55%; in experiment [3] it was 13.2%; in experiment [4] it was -8.35%; in experiment [5], -3.7%; in experiment [6], 6.75%.
`Cc1cc2c(cc1C)NC1=C(N2)OC(c2cccc(O)c2)C1=O` (stereo not given): the growth inhibition is 1.9% in experiment [1]; -16.9% in experiment [2]; 1.55% in experiment [3]; 4.4% in experiment [4]; -31.4% in experiment [5]; 11.8% in experiment [6].
As for `CC(=O)Oc1ccc2ccccc2c1CS(=O)(=O)O`, the growth inhibition in experiment [1] is 5.6%; in experiment [2], 6.05%; in experiment [3] it was 10.9%; in experiment [4], 4.35%; in experiment [5], 3.35%; in experiment [6], 10.4%.
In the case of `CC1(C)C(=O)N=C(N)N1C(=O)OCc1ccccc1`, the growth inhibition in experiment [1] is -11.9%; in experiment [2] it was -4.45%; in experiment [3], -6.6%; in experiment [4], 13.8%; in experiment [5], -10%; in experiment [6] it was -17.5%.
Turning to `Cn1nc2ccc([N+](=O)[O-])cc2[n+]1[O-]`, the growth inhibition is 28.4% in experiment [1]; -2.45% in experiment [2]; -2.8% in experiment [3]; -19.4% in experiment [4]; 0.05% in experiment [5]; -17.2% in experiment [6].
As for `CCOC1NC(=O)c2ccccc21` (stereo not given), the growth inhibition in experiment [1] is 22.1%; in experiment [2], 6.15%; in experiment [3], 5.85%; in experiment [4], 22.2%; in experiment [5], 19.1%; in experiment [6] it was 12.8%.
Consider `Cc1cc(Cc2cc(C)c(O)c(CN(C)C)c2)cc(CN(C)C)c1O`, for which the growth inhibition in experiment [1] was -1.8%; in experiment [2], -7.7%; in experiment [3] it was 1.35%; in experiment [4], -19.5%; in experiment [5] it was -6.1%; in experiment [6] it was -7.05%.
For `C=CCC(c1ccccc1)(c1ccccc1)c1ccccc1`, the growth inhibition in experiment [1] is -3.35%; in experiment [2] it was 5.25%; in experiment [3], 3.65%; in experiment [4], 3.55%; in experiment [5], 7.25%; in experiment [6] it was 8.25%.
Consider `O=C1CC(C2OCOC3COCOC32)CC(=O)N1` (stereo not given), for which the growth inhibition in experiment [1] was 4.15%; in experiment [2] it was -5.1%; in experiment [3], -7.15%; in experiment [4], 2.3%; in experiment [5] it was -12.8%; in experiment [6], -1.65%.
For the molecule `O=C(CCC(=O)Nc1cccc([N+](=O)[O-])c1)CC(=O)c1ccc(Cl)cc1`, the growth inhibition was -26.6% in experiment [1]; -4% in experiment [2]; -7.9% in experiment [3]; -25% in experiment [4]; -12.1% in experiment [5]; -23.3% in experiment [6].
Regarding `COc1ccc(C)cc1N`, the growth inhibition in experiment [1] is 19.2%; in experiment [2], -5.3%; in experiment [3], -1.15%; in experiment [4] it was 24.4%; in experiment [5], -3.2%; in experiment [6] it was 24.4%.
On to `O=C(NC(Nc1ccc(F)cc1)(C(F)(F)F)C(F)(F)F)C(C(F)(F)F)C(F)(F)F`, for which the growth inhibition in experiment [1] was 87.4% (active); in experiment [2], 88.6% (active); in experiment [3] it was 91.8% (active); in experiment [4], 92.2% (active); in experiment [5] it was 90.7% (active); in experiment [6], 93.2% (active).
Take `COc1ccc(/C=C/C(=O)C(CN(C)C)CN(C)C)cc1OC`: the growth inhibition in experiment [1] was -0.95%; in experiment [2] it was -6.7%; in experiment [3] it was -25.2%; in experiment [4], -4.8%; in experiment [5], -6.55%; in experiment [6], -16.4%.
In the case of `O=C1c2cccc3cccc(c23)C1(O)S(=O)(=O)O` (stereo not given), the growth inhibition was 4.6% in experiment [1]; -2.1% in experiment [2]; 0.85% in experiment [3]; -13.8% in experiment [4]; 21.5% in experiment [5]; 6.95% in experiment [6].
`SC1c2cc(Cl)ccc2-c2c(Cl)cc(Cl)cc21` (stereo not given): the growth inhibition was -2.7% in experiment [1]; 3.35% in experiment [2]; -6.05% in experiment [3]; 9.1% in experiment [4]; 10.6% in experiment [5]; -11.8% in experiment [6].
